Laboratory results as given in PubChem BioAssay (EPA / NIEHS).
Records with an inconclusive call do not appear. Activity calls are given as the source filed them. How the source made its calls, unless noted: active means hit-call score of the fitted dose curve at least 0.9, where 1 is the maximum; inactive means score below 0.9.

Columns and labels:
[1] = molecular target: Cellular tumor antigen p53 (Homo sapiens) (UniProt P04637); assay: TOX21_p53_BLA_p2_ratio: Tox21 HCT-116 p53 Agonism Beta-lactamase Assay, Ratio, Phase 2 (AID 2283592; active means hit-call score of the fitted dose curve at least 0.9, where 1 is the maximum)
Procedure, shortened: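 Cleaved-to-uncleaved substrate ratio (460 vs 530 nm) measured in HCT116 cells with an inducible beta-lactamase reporter linked to p53 activity. Compounds incubated 16 h at 37C before 2 h room-temperature CCF4-AM loading.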

[2] = TOX21_p53_BLA_p3_viability: Viability Assessment in the Tox21 HCT-116 p53 Agonism Beta-lactamase Assay, Phase 3 (AID 2283593; active means hit-call score of the fitted dose curve at least 0.9, where 1 is the maximum;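 further: cells exposed to compound for 16 h before reading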)
Procedure, shortened: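 HCT-116 cells (4000/well) rested 5 h at 37C, then got DMSO compounds by pin tool (217-fold dilution) for 16 h at 37C, 5% CO2. After the bla read, CellTiter-Glo was added and luminescence read at 30 min, room temperature.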

[3] = molecular target: Cellular tumor antigen p53 (Homo sapiens) (UniProt P04637); assay: TOX21_p53_BLA_p3_ratio: Tox21 HCT-116 p53 Agonism Beta-lactamase Assay, Ratio, Phase 3 (AID 2283596; active means hit-call score of the fitted dose curve at least 0.9, where 1 is the maximum)
Procedure, shortened: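 Cells were seeded at 4000/well, rested 5 h at 37C, then dosed with DMSO compound solutions (217-fold dilution) for 16 h. CCF4-AM substrate was loaded for 2 h at room temperature, and the 460/530 nm emission ratio was fitted for gain of signal versus DMSO.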

[4] = TOX21_p53_BLA_p4_viability: Viability Assessment in the Tox21 HCT-116 p53 Agonism Beta-lactamase Assay, Phase 4 (AID 2283597; active means hit-call score of the fitted dose curve at least 0.9, where 1 is the maximum;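 further: hits lower the luminescence signal meaning cytotoxicity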)
Procedure, shortened: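 Viability is taken as cellular ATP: after 16 h compound exposure of HCT116 cells and a 2 h room-temperature CCF4-AM substrate step, CellTiter-Glo reagent is added and luminescence is measured 30 min later.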

[5] = molecular target: Cellular tumor antigen p53 (Homo sapiens) (UniProt P04637); assay: TOX21_p53_BLA_p5_ratio: Tox21 HCT-116 p53 Agonism Beta-lactamase Assay, Ratio, Phase 5 (AID 2283599; active means hit-call score of the fitted dose curve at least 0.9, where 1 is the maximum)
Procedure, shortened: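 HCT-116 cells carrying a p53-inducible beta-lactamase reporter were seeded at 4000 cells/well and dosed after 5 h with compound in DMSO (217-fold dilution). After 16 h at 37C, CCF4-AM substrate was added for 2 h, and the 460/530 nm emission ratio was scored as gain-of-signal versus DMSO.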

[6] = molecular target: Cellular tumor antigen p53 (Homo sapiens) (UniProt P04637); assay: TOX21_p53_BLA_p4_ratio: Tox21 HCT-116 p53 Agonism Beta-lactamase Assay, Ratio, Phase 4 (AID 2283601; active means hit-call score of the fitted dose curve at least 0.9, where 1 is the maximum)
Procedure, shortened: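 HCT116 cells carrying an inducible beta-lactamase reporter were plated at 4000 cells/well, rested 5 h, then exposed to compounds in DMSO (217-fold dilution) for 16 h at 37C. CCF4-AM substrate was loaded 2 h at room temperature; 460/530 nm emission ratio scored gain-of-signal versus DMSO.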

[7] = CCTE_Shafer_MEA_dev_firing_rate_mean: CCTE's Neural Network Formation Assay for Mean Firing Rate, Shafer Lab (AID 2284031)
Procedure, shortened: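 Spike frequency (spikes/recording length, averaged over active electrodes) was recorded on days 5, 7, 9 and 12 and collapsed to AUC; rat cortical cultures received compound continuously over 12 days of network development.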

[8] = CCTE_Shafer_MEA_dev_per_burst_spike_percent: CCTE's Neural Network Formation Assay for Percent of Spikes in a Burst, Shafer Lab (AID 2284032)
Procedure, shortened: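 Value is trapezoidal AUC over recordings on days 5, 7, 9 and 12 of the well-mean fraction of spikes falling in single-electrode bursts; rat cortical cultures exposed continuously from plating, treatment renewed DIV 5 and 9, fitted downward against DMSO.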

[9] = CCTE_Shafer_MEA_dev_burst_rate: CCTE's Neural Network Formation Assay for Burst Rate, Shafer Lab (AID 2284042)
Procedure, shortened: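 Rat primary cortical cultures on PEI/laminin MEA; compound from plating, re-dosed at DIV 5, 9 media change. Single-electrode bursts/recording length, well mean of active electrodes; AUC over DIV 5–12 recordings; loss-of-signal vs DMSO.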

[10] = CCTE_Shafer_MEA_dev_bursting_electrodes_number: CCTE's Neural Network Formation Assay for Number of Bursting Electrodes, Shafer Lab (AID 2284043; active means hit-call score of the fitted dose curve at least 0.9, where 1 is the maximum;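 further: potency is for loss of bursting electrodes relative to DMSO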)
Procedure, shortened: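 Counted: electrodes with burst rate ≥1 per 2 min in each well. Cells: primary rat cortex, 1.5 x 10^5/well, on 16-electrode MEA wells. Exposure: DIV 0–12, compound renewed DIV 5 and 9. Recording days 5, 7, 9, 12; AUC vs DMSO baseline.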

[11] = CCTE_Shafer_MEA_dev_per_burst_interspike_interval: CCTE's Neural Network Formation Assay for Burst Interspike Interval, Shafer Lab (AID 2284044)
Procedure, shortened: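 Developmental network-formation MEA in primary rat cortical cultures with exposure spanning days 0–12. Within-burst ISI is averaged per well and integrated across recording days by area under the curve, with DMSO as negative control baseline.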

[12] = CCTE_Shafer_MEA_dev_burst_duration_mean: CCTE's Neural Network Formation Assay for Mean Burst Duration, Shafer Lab (AID 2284045)
Procedure, shortened: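 Network-formation assay in primary rat cortical neurons; treatment spans twelve days of development. Mean burst duration per well is integrated by trapezoidal AUC and fitted in the loss-of-signal direction against DMSO baseline.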

[13] = CCTE_Shafer_MEA_dev_interburst_interval_mean: CCTE's Neural Network Formation Assay for Mean Interburst Interval, Shafer Lab (AID 2284046);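 further: well-mean interburst interval of bursting electrodes as AUC over four recording days; curve fitted for decrease in interburst interval relative to DMSO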
Procedure, shortened: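 Rat cortical neurons, 1.5 x 10^5 cells/well, 48-well MEA; compound from day 0 through DIV 12, media and treatment renewed DIV 5/9. Recordings DIV 5, 7, 9, 12; well-mean interburst interval → trapezoidal AUC, loss direction vs DMSO.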

[14] = CCTE_Shafer_MEA_dev_inter_network_spike_interval_mean: CCTE's Neural Network Formation Assay for Mean Inter-network Spike Interval, Shafer Lab (AID 2284047)
Procedure, shortened: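 Primary rat cortical neurons on PEI-coated 48-well MEAs (16 electrodes/well) were exposed from plating day 0 to DIV 12, with dosing renewed at DIV 5 and 9. Recordings at DIV 5, 7, 9, 12 were collapsed by trapezoidal AUC, loss-of-signal fit vs DMSO.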

[15] = CCTE_Shafer_MEA_dev_network_spike_number: CCTE's Neural Network Formation Assay for Number of Network Spikes, Shafer Lab (AID 2284048);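 further: synchronized bursts across electrodes counted on days 5 7 9 12 and integrated as AUC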
Procedure, shortened: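 Extracellular recordings from 16-electrode wells track network formation in rat cortical cultures under continuous treatment from plating. The endpoint is network spike number, expressed as AUC across DIV 5–12 relative to DMSO vehicle.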

[16] = CCTE_Shafer_MEA_dev_network_spike_peak: CCTE's Neural Network Formation Assay for Mean Number of Electrodes in Network Spike, Shafer Lab (AID 2284049);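 further: fitted for loss of signal meaning fewer electrodes in network spikes than DMSO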
Procedure, shortened: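 Continuous 12-day exposure of rat cortical cultures, starting at plating, on MEA plates. Endpoint: electrodes participating in network-spike peaks, AUC across DIV 5–12, DMSO as negative control.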

[17] = CCTE_Shafer_MEA_dev_network_spike_duration_std: CCTE's Neural Network Formation Assay for Standard Deviation of Network Spike Duration, Shafer Lab (AID 2284052);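 further: area under curve of spike duration SD across recording days 5 to 12; hits are decreases in network spike duration SD versus DMSO vehicle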
Procedure, shortened: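 Rat cortical cultures, 1.5 x 10^5 cells/well, exposed continuously from plating to DIV 12 with media/compound renewal at DIV 5, 9. Spontaneous activity recorded DIV 5/7/9/12, AxIS adaptive spike detector; AUC across days; negative direction vs DMSO.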

[18] = CCTE_Shafer_MEA_dev_per_network_spike_spike_number_mean: CCTE's Neural Network Formation Assay for Mean Number of Spikes in a Network Spike, Shafer Lab (AID 2284053)
Procedure, shortened: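 Rat cortical primary cultures on 48-well MEA; compound from day 0, re-dosed with full media change DIV 5, 9. Recorded DIV 5, 7, 9, 12; spikes in 0.05 s window at network-spike peak ÷ total network spikes; AUC; loss vs DMSO.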

[19] = CCTE_Shafer_MEA_dev_per_network_spike_spike_percent: CCTE's Neural Network Formation Assay for Percent of Spikes in a Network Spike, Shafer Lab (AID 2284054)
Procedure, shortened: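 Developing networks of rat cortical neurons are dosed at day 0 and recorded extracellularly four times up to day 12. The endpoint is the area under the curve of percent spikes in network spikes, fitted in the negative direction relative to DMSO.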

[20] = CCTE_Shafer_MEA_dev_AB: CCTE's Alamar Blue Assay for Cytotoxicity in the Neural Network Formation Assay, Shafer Lab (AID 2284083; active means hit-call score of the fitted dose curve at least 0.9, where 1 is the maximum;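 further: resazurin reduction fluorescence as viability of cultured neurons; twelve days of exposure from plating with re-dosing on DIV 5 and 9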)
Procedure, shortened: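 Rat cortical primary cultures, 1.5 x 10^5 cells/well on MEA; continuous compound exposure over 12 days of network development, re-dosed with full medium change DIV 5 and 9. Alamar Blue fluorescence; loss of signal = cytotoxicity vs DMSO baseline.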

[21] = CCTE_Shafer_MEA_dev_mutual_information_norm: CCTE's Neural Network Formation Assay for Mutual Information Normalization, Shafer Lab (AID 2284091)
Procedure, shortened: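 Exposure of primary rat cortical neurons began at plating and ran to DIV 12, with full media and treatment renewal after DIV 5 and 9 recordings. Mutual information AUC (DIV 5–12) was analysed for loss versus DMSO.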

[22] = UKN2_HCS_IMR90_neural_migration: University of Konstanz (UKN) Leist Lab Neural Crest Cell Migration Assay in human induced IMR90 Pluripotent Stem Cells (UKN2) (AID 2284204); settings: actives raise or lower the signal
Procedure, shortened: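 Using a 96-well stopper format with PLO/laminin/fibronectin coating, neural crest cells from iPSC migrate in cytokine-supplemented N2-S medium; after 24 h, chemicals are applied for a further 24 h, then cells are imaged after dye staining.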

[23] = IUF_NPC1b_proliferation_BrdU_72hr: Leibniz Research Institute for Environmental Medicine (IUF) 72-hour Neural Progenitor Cell Bromodeoxyuridine (BrdU) Proliferation Assay (NPC1b) (AID 2284207)
Procedure, shortened: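 Neural progenitor spheres of human fetal origin are treated for three days; BrdU added for the last 16 h is quantified by luminescence ELISA, with DMSO as baseline and EGF/FGF omission as positive control.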

[24] = IUF_NPC1a_proliferation_area_72hr: Leibniz Research Institute for Environmental Medicine (IUF) 72-hour Neural Progenitor Cell Proliferation Area Assay (NPC1a) (AID 2284208)
Procedure, shortened: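 Proliferation is scored as sphere area gain in primary human fetal neural progenitors treated for 72 h in EGF/FGF-containing medium. Viability, LDH and BrdU readouts come from the same wells.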

[25] = IUF_NPC1_viability_72hr: Viability Assessment at 72 hours in the Leibniz Research Institute for Environmental Medicine (IUF) Neural Progenitor Cell Proliferation Assay (NPC1) (AID 2284209)
Procedure, shortened: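 Viability was measured by resazurin-to-resorufin fluorescence (alamar blue) after 72 h of continuous exposure without compound renewal. Each well held one hNPC sphere (gestational week 16-19 fetal cortex, 0.25-0.35 mm) cultured in EGF/FGF proliferation medium at 37C and pH 7.2-7.6.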

[26] = CCTE_Mundy_HCI_Cortical_Synap_Neur_Matur_NeuriteSpotCountPerNeuriteLength: CCTE's Synaptogenesis and Neurite Maturation Assay in rat cortical cells for Neurite Spot Count per Neurite Length, Mundy Lab (AID 2284210)
Procedure, shortened: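 Neurite-associated synapse density (synaptophysin puncta per unit neurite length) is measured by fluorescence high-content imaging in rat cortical cultures treated from DIV 7 and fixed at DIV 12, with DMSO as negative control.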

Measured: AC50

Sequence of Cellular tumor antigen p53 (Homo sapiens) (P04637 whole entry, looked up): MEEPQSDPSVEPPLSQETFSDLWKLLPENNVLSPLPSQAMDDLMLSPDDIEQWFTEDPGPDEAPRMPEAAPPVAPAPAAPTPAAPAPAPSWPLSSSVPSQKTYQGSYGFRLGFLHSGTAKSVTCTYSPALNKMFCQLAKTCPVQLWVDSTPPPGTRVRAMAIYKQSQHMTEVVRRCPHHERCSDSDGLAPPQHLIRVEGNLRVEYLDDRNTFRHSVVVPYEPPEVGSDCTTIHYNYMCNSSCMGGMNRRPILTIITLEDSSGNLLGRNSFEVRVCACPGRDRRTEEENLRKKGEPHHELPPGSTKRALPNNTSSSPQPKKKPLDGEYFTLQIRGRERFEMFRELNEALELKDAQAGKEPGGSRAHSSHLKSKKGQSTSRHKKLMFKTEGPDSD

[Cl-].[Cl-].[NH2-].[NH2-].[Pt+4]
active: [10] 5.08 µM | [16] 9.92 µM | [23] 5.68 µM | [24] 34.9 µM
inactive: all other assays above
